Laboratory results published in PubChem BioAssay (Tox21).
Inconclusive results are not listed. Where a call stands in place of a potency, no number is given. Active and inactive are the calls of the source. Unless noted, the call rests on the fitted dose curve; in most records, active means well fitted curve in the direction sought with a large enough effect in the repeat runs; inconclusive means weak or mixed curves; inactive means no such curve, though single readings can be large; an effect the other way counts as inactive or inconclusive.

Tests used:
[1] = qHTS assay to test for compound auto fluorescence at 535 nm (green) in HEK293 cells (AID 720680)
[2] = qHTS assay to test for compound auto fluorescence at 460 nm (blue) in HEK293 cell free culture (AID 720681)
How it was run: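 Test compounds were pinned into cell-free culture medium (DMEM with 10% FBS) and fluorescence was read directly at Ex/Em 405/460 nm. Signals were expressed as fluorescence equivalents of triamterene, with DMSO vehicle as control.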

[3] = qHTS assay to test for compound auto fluorescence at 535 nm (green) in HEK293 cell free culture (AID 720682)
How it was run: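 Green-channel intensity (Ex/Em 485/535 nm) was recorded from compound-treated wells containing only DMEM with 10% FBS. Fluorescein provided the equivalency standard.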

[4] = qHTS assay to test for compound auto fluorescence at 590 nm (red) in HEK293 cell free culture (AID 720683)
How it was run: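 Tox21 10K library compounds were pinned into cell-free DMEM with 10% FBS and fluorescence was read at excitation 540 nm. Activity is expressed as Rose Bengal sodium equivalency.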

[5] = qHTS assay to test for compound auto fluorescence at 590 nm (red) in HepG2 cell free culture (AID 720684)
How it was run: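 Readout: intrinsic compound fluorescence at 590 nm emission after 540 nm excitation, scaled to Rose Bengal sodium. Matrix was cell-free MEM with 10% FBS; DMSO vehicle wells served as control.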

[6] = qHTS assay to test for compound auto fluorescence at 460 nm (blue) in HepG2 cell free culture (AID 720685)
How it was run: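 Cell-free plates of MEM plus 10% FBS received 23 nL compound or DMSO vehicle; blue-channel (405/460 nm) intensity scored against triamterene as reference fluorophore.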

[7] = qHTS assay to test for compound auto fluorescence at 535 nm (green) in HepG2 cell free culture (AID 720686)
[8] = qHTS assay to test for compound auto fluorescence at 460 nm (blue) in HepG2 cells (AID 720687)
How it was run: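 Cells (2,000/well in MEM with 10% FBS) attached overnight at 37 C, then were exposed to compound or DMSO for 1 hr at 37 C, 5% CO2. Fluorescence read at Ex/Em 405/460 nm, expressed as triamterene-equivalent signal.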

[9] = molecular target: Glucocorticoid receptor (Homo sapiens) (UniProt P04150); assay: qHTS assay to identify small molecule agonists of the glucocorticoid receptor (GR) signaling pathway (AID 720691; active means well fitted activation curve with a large enough effect in the signal ratio in the repeat runs, not every such curve was filed as active; the % refers to the signal ratio; further: potency means the concentration at half of the fitted maximal effect); conditions: GR-bla HeLa, beta-lactamase reporter ratio, 18 h; activation: at 62.4 µM (top of the series)
Chain of Glucocorticoid receptor (Homo sapiens) (P04150 whole entry, looked up): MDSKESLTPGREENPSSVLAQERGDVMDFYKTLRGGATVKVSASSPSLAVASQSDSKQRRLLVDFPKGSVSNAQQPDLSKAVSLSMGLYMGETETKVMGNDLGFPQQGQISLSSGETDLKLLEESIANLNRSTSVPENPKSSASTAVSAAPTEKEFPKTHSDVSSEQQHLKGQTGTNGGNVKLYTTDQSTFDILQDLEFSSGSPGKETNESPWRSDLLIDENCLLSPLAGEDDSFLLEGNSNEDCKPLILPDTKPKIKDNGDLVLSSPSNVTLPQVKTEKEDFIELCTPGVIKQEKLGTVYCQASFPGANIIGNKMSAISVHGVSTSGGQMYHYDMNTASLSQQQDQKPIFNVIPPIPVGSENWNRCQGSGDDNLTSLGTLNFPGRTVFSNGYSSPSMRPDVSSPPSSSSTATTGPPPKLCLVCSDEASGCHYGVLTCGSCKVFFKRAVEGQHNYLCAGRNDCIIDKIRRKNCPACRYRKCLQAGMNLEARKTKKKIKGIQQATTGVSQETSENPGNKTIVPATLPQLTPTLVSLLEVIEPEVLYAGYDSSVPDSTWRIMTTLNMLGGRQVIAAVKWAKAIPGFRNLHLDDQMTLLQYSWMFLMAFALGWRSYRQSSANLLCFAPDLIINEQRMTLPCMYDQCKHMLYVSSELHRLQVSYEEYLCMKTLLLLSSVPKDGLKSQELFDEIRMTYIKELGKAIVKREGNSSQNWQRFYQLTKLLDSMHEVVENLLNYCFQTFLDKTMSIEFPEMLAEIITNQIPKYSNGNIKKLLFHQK
How it was run: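 Agonist-mode qHTS in HeLa cells stably expressing a glucocorticoid-response-element beta-lactamase reporter. Fluorescence intensity read with FRET substrate (2 h, room temperature) after 18 h compound treatment at 37 C.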

[10] = qHTS assay to identify small molecule antagonists of the glucocorticoid receptor (GR) signaling pathway - cell viability counter screen (AID 720693); further: nearly all actives have a fitted effect of over 55% in size
[11] = qHTS assay for identifying genotoxic compounds that show differential cytotoxicity against isogenic chicken DT40 cell lines with known DNA damage response pathways - Rev3 mutant cell line (AID 743014); further: nearly all actives have a fitted effect of over 55% in size; further: potency means the concentration at half of the fitted maximal effect
[12] = qHTS assay for identifying genotoxic compounds that show differential cytotoxicity against isogenic chicken DT40 cell lines with known DNA damage response pathways - Rad54/Ku70 mutant cell line (AID 743015); further: nearly all actives have a fitted effect of over 60% in size; further: potency means the concentration at half of the fitted maximal effect
[13] = qHTS assay to identify small molecule antagonists of the androgen receptor (AR) signaling pathway - cell viability counter screen (AID 743033; further: nearly all actives have a fitted effect of over 45% in size)
[14] = qHTS assay to identify small molecule antagonists of the androgen receptor (AR) signaling pathway using the MDA cell line - cell viability counter screen (AID 743041; further: nearly all actives have a fitted effect of over 45% in size; further: potency means the concentration at half of the fitted maximal effect)
How it was run: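 qHTS viability read-out; MDA-kb2 AR-luc; R1881-stimulated; 16 h exposure at 37C, 0% CO2; CellTiter-Fluor, 30 min; fluorescence intensity.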

[15] = qHTS assay for identifying genotoxic compounds that show differential cytotoxicity against isogenic chicken DT40 cell lines with known DNA damage response pathways - wild type cell line (AID 743012); further: nearly all actives have a fitted effect of over 60% in size; further: potency means the concentration at half of the fitted maximal effect
How it was run: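 Viability by ATP luminescence (CellTiter-Glo, 30 min RT) after 40 h compound treatment at 37 C/5% CO2, using 300 parental DNA repair-proficient DT40 cells per well.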

[16] = molecular target: Androgen receptor (Homo sapiens) (UniProt P10275); assay: qHTS assay to identify small molecule agonists of the androgen receptor (AR) signaling pathway using the MDA cell line (AID 743040; further: nearly all actives have a fitted effect of over 20% in size)
Chain of Androgen receptor (Homo sapiens) (P10275 whole entry, looked up): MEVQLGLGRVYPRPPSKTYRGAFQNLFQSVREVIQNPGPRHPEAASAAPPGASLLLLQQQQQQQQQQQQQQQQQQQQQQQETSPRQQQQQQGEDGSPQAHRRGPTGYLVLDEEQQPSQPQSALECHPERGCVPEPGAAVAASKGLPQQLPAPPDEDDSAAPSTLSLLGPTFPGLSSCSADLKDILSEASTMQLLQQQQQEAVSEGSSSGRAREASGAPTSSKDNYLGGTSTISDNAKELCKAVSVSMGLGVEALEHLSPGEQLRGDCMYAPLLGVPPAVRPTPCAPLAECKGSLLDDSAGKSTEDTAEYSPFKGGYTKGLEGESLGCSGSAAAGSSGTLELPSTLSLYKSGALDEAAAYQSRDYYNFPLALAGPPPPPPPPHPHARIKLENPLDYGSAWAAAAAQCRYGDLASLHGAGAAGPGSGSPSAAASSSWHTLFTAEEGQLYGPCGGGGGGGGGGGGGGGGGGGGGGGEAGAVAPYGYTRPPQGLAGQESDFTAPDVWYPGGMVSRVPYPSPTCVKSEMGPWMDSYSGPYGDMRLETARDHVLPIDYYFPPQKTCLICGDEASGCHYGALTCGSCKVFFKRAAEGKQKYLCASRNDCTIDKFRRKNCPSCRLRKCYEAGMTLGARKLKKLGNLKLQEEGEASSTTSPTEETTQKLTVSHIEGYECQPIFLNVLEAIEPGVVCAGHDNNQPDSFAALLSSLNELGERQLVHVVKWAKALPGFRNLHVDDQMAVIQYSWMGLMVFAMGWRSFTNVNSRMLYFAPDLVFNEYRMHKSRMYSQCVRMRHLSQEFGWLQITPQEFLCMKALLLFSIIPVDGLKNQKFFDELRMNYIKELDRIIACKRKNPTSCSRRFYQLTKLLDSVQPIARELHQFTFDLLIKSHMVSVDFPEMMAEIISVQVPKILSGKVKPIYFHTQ
How it was run: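 Agonist activity is measured as luciferase luminescence in human MDA-kb2 cells whose MMTV reporter responds to both AR and GR. Compounds in DMSO incubate 16 h at 37C, 0% CO2, and ONE-Glo is read after 30 min.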

[17] = molecular target: Androgen receptor (Homo sapiens) (UniProt P10275); assay: qHTS assay to identify small molecule antagonists of the androgen receptor (AR) signaling pathway (AID 743035; active means well fitted inhibition curve with a large enough effect in the signal ratio in the repeat runs, not every such curve was filed as active; the % refers to the signal ratio)
How it was run: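 Antagonist mode: AR-bla HEK293 cells co-treated with test compounds and agonist R1881 for 16 h at 37C, 5% CO2. Beta-lactamase activity read as FRET fluorescence after 2 h room-temperature substrate loading.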

[18] = molecular target: Androgen receptor (Homo sapiens) (UniProt P10275); assay: qHTS assay to identify small molecule agonists of the androgen receptor (AR) signaling pathway (AID 743036; active means well fitted activation curve with a large enough effect in the signal ratio in the repeat runs, with a control signal flat, not every such curve was filed as active; the % refers to the signal ratio)
How it was run: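 Cell-based FRET reporter assay: HEK293 line with a UAS-beta-lactamase construct, compounds added in DMSO, 16 h exposure at 37C, then 2 h substrate step at room temperature and fluorescence intensity read.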

[19] = molecular target: Androgen receptor (Homo sapiens) (UniProt P10275); assay: qHTS assay to identify small molecule antagonists of the androgen receptor (AR) signaling pathway using the MDA cell line (AID 743042; further: nearly all actives have a fitted effect of over 55% in size)
How it was run: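 MDA-kb2 cells (human breast carcinoma, stably carrying an MMTV-luciferase reporter responsive to AR and GR) were plated at 3,000 cells/well and preincubated 5 hr at 37C, then given compound plus R1881 agonist for 16 h. ONE-Glo luminescence was read.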

Row | SMILES | Potency [1] | Potency [2] | Potency [3] | Potency [4] | Potency [5] | outcome [6] | Potency [7] | outcome [8] | Potency [9] | Potency [10] | Potency [11] | Potency [12] | Potency [13] | Potency [14] | Potency [15] | Potency [16] | Potency [17] | Potency [18] | Potency [19]
1 | CC(=O)Oc1c(C)cc(OCC(O)CNC(C)C)c(C)c1C (configuration not stated) | inactive | inactive | inactive | inactive | inactive | inactive | inactive | inactive | 21.3 µM (active) | inactive | inactive | inactive | inactive | inactive | – | – | – | – | –
2 | COc1cc(Br)c(C[N+]2(CCOCCC3CCC4CC3C4(C)C)CCOCC2)cc1OC (configuration not stated) | inactive | inactive | inactive | inactive | inactive | inactive | inactive | inactive | inactive | inactive | – | 2.66 µM (active) | inactive | inactive | 1.5 µM (active) | inactive | – | – | –
3 | COc1ccc(C[C@H](C)NC[C@@H](O)c2ccc(O)c(NC=O)c2)cc1 | inactive | inactive | inactive | inactive | inactive | inactive | inactive | inactive | inactive | inactive | – | 26.6 µM (active) | inactive | inactive | 26.6 µM (active) | – | – | – | –
4 | C/C1=C2N=C(/C=C3N=C(/C(C)=C4\[N-]C(C(CC(N)=O)C4(C)CCC(=O)NCC(C)OP(=O)([O-])OC4C(CO)OC(n5cnc6cc(C)c(C)cc65)C4O)C4(C)N=C1C(CCC(N)=O)C4(C)CC(N)=O)C(CCC(N)=O)C\3(C)C)C(CCC(N)=O)C/2(C)CC(N)=O.[CH3-].[Co+3] (configuration not stated) | inactive | inactive | inactive | inactive | inactive | inactive | inactive | inactive | inactive | inactive | – | – | inactive | 23.7 µM (active) | inactive | – | – | – | –
5 | CN(C)CCC=C1c2ccccc2C(C)(C)c2ccccc21 | inactive | inactive | inactive | inactive | inactive | inactive | inactive | inactive | inactive | inactive | 13.3 µM (active) | 13.3 µM (active) | – | – | – | – | – | – | –
6 | CC(C)CN(C[C@@H](OP(=O)(O)O)[C@H](Cc1ccccc1)NC(=O)O[C@H]1CCOC1)S(=O)(=O)c1ccc(N)cc1 | inactive | inactive | inactive | inactive | inactive | inactive | inactive | inactive | inactive | inactive | inactive | inactive | inactive | inactive | – | – | – | – | –
7 | CCCCOC(=O)C(=O)Nc1cccc(-c2nn[nH]n2)c1 | inactive | inactive | inactive | inactive | inactive | inactive | inactive | inactive | – | inactive | inactive | inactive | inactive | inactive | inactive | inactive | inactive | inactive | inactive
8 | CC(CCc1ccc(O)cc1)NCC(O)c1ccc(O)cc1 (configuration not stated) | inactive | inactive | inactive | inactive | inactive | inactive | inactive | inactive | – | inactive | inactive | inactive | inactive | inactive | inactive | inactive | inactive | inactive | inactive
9 | CC1(C)C(\C=C/C=C\C=C/C=C2/N(CCCCS(=O)(=O)O)c3ccc4ccccc4c3C2(C)C)=[N+](CCCCS(=O)(=O)[O-])c2ccc3ccccc3c21 | inactive | inactive | inactive | inactive | inactive | inactive | inactive | inactive | inactive | inactive | – | 29.8 µM (active) | inactive | – | – | inactive | inactive | – | –
10 | CC(C)CCCC(C)NC(C)C (configuration not stated) | inactive | inactive | inactive | inactive | inactive | inactive | inactive | inactive | – | inactive | inactive | inactive | inactive | inactive | inactive | inactive | inactive | inactive | inactive
11 | COc1cc(C)c(/C=C/C(C)=C/C=C/C(C)=C/C(=O)O)c(C)c1C | inactive | inactive | inactive | inactive | inactive | inactive | inactive | inactive | inactive | inactive | – | – | inactive | inactive | – | inactive | – | – | inactive
12 | CC[C@@H](C(=O)O)[C@@H]1O[C@@H]([C@@H](C)[C@H](O)[C@H](C)C(=O)[C@H](CC)[C@H]2O[C@]3(C=C[C@@H](O)[C@]4(CC[C@@](C)([C@H]5CC[C@](O)(CC)[C@H](C)O5)O4)O3)[C@H](C)C[C@@H]2C)[C@@H](C)C[C@@H]1C | inactive | inactive | inactive | inactive | inactive | inactive | inactive | inactive | inactive | – | – | 0.237 µM (active) | – | – | 0.237 µM (active) | – | – | – | –
13 | CC(Oc1ccccc1)C(=O)N[C@@H]1C(=O)N2[C@@H]1SC(C)(C)[C@@H]2C(=O)O (some centres not stated) | inactive | inactive | inactive | inactive | inactive | inactive | inactive | inactive | inactive | inactive | – | inactive | – | inactive | – | – | – | – | –
14 | CCN(CC)CCOC(=O)c1cccnc1 | inactive | inactive | inactive | inactive | inactive | inactive | inactive | inactive | inactive | inactive | – | inactive | inactive | inactive | – | – | – | – | –
15 | C=CCNC1=C2C[C@@H](C)C[C@H](OC)[C@H](O)[C@@H](C)/C=C(\C)[C@H](OC(N)=O)[C@@H](OC)/C=C\C=C(/C)C(=O)NC(=CC1=O)C2=O | inactive | inactive | inactive | inactive | inactive | inactive | inactive | inactive | inactive | – | 0.473 µM (active) | 0.376 µM (active) | – | – | 0.335 µM (active) | – | – | – | –
